Data on 24 compounds can be found in PubChem BioAssay AID720595 (Broad Institute, 2013).

The structures appear in SMILES notation. Entries with a potency or affinity are not part of this list. The source made the active and inactive calls.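 The calls were made as follows: active = every repeat test gives a fitted half-maximal cytotoxic concentration no higher than twice the top valid dose; inconclusive = repeats disagree, or a flat partial loss or poor fit; inactive = the rest, including signal rising instead.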

This experiment is described as follows: HEK293T cell cytotoxicity, dose response, cytotoxicity control, CellTiter-Glo luminescence, dry powder, set 2 (AID 720595). The following applies: HEK293T viability, ATP luminescence, 72 h; series mostly up to 26 µM.
Regarding `CC1CCN(S(=O)(=O)c2ccc(C(=O)Nc3nnc(-c4ccno4)o3)cc2)CC1`, the compound was classed as inactive.
On to `COC(=O)c1ccc(NC(=O)CSc2ccc(-c3ccccn3)nn2)cc1`, for which the call was inactive.
As for `CC1CC(C)CN(S(=O)(=O)c2ccc(C(=O)Nc3nnc(C4=COCCO4)o3)cc2)C1` (centres undefined), the entry is “inactive”.
Regarding `COc1ccc(-c2nnc(NC(=O)c3ccc(S(=O)(=O)N4CCC(C)CC4)cc3)o2)cc1`, the compound was called inactive.
As for `O=C(Nc1nc(-c2ccncc2)cs1)c1cccc(S(=O)(=O)N2CCOCC2)c1`, the entry is “inactive”; as for `O=C(CSc1ccc(-c2ccccn2)nn1)N1CCCC1`, “inactive”.
Consider `Cc1ccc(C(=O)Nc2nc(-c3ccccn3)cs2)cc1S(=O)(=O)N1CCOCC1`, for which the call was inactive.
Take `Nc1nc(-c2ccccn2)nc(N)c1Cc1ccc(Cl)cc1Cl`: the compound was called inactive.
As for `Cc1ccc(S(=O)(=O)CCc2nnc(NC(=O)c3ccccc3)s2)cc1`, the entry is “inactive”; as for `O=C(Nc1nnc(C2=COCCO2)o1)c1ccc(S(=O)(=O)N2CCCCC2)cc1`, “inactive”.
Then `CC1CCN(S(=O)(=O)c2ccc(C(=O)Nc3nnc(C4CC4)o3)cc2)CC1`, with “inactive”; and `c1ccc(-c2nc(-c3ccncc3)n[nH]2)nc1`, with “inactive”.
`Cc1nnc(NC(=O)c2ccc(S(=O)(=O)N3CCCCC3)cc2)o1`: the call was inactive.
As for `CC1CCN(S(=O)(=O)c2ccc(C(=O)Nc3nnc(-c4cccs4)o3)cc2)CC1`, the entry is “inactive”; as for `CC1CCN(S(=O)(=O)c2ccc(C(=O)Nc3nnc(-c4ccccn4)o3)cc2)CC1`, “inactive”; as for `Cc1c(C(=O)N(C)C)sc2nc(-c3ccccn3)[nH]c(=O)c12`, “inactive”.
Then `FC(F)(F)c1cc(-c2nn[nH]n2)cc(C(F)(F)F)c1`, with “inactive”; and `O=C(CSc1ccc(-c2ccccn2)nn1)Nc1nccs1`, with “inactive”; and `O=C(Nc1nc(-c2ccncc2)cs1)c1ccco1`, with “inactive”.
With `Cc1cccc(NC(=O)CSc2ccc(-c3ccccn3)nn2)c1C`, the compound was classed as inactive.
`O=C(Nc1nc(-c2ccccn2)cs1)c1ccc(S(=O)(=O)N2CCOCC2)cc1`: the call was inactive.
For `O=C(CSc1ccc(-c2ccccn2)nn1)NC1CCCCC1`, the result was inactive.
`CC(C)Cc1nnc(NC(=O)c2cccc(S(=O)(=O)N3CCOCC3)c2)s1`: the result was inactive.
`Cc1ccc(C(=O)Nc2nc(-c3ccccc3)cs2)o1`: the outcome was inactive.
